Growth data for 17 compounds are collected here from PubChem BioAssay (NCI).

The panel holds about 83,000 compounds, 20% with a hit somewhere; the sample as a whole holds those more often.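 Testing used 96-well plates and a 48-hour single-concentration exposure. Example: -40 means 40% of the starting cells died.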 A number with no mark means an inactive call. Calls of active or inactive are those of the source. Rule for the calls: active = growth percent below 10; inactive = the rest.

What all share (test): NCI-60 one-dose screen, 48 h (100 = growth as untreated, 0 = no growth, -100 = all killed)
Conditions in all cases: 10 µM unless noted

Test [1] deals with T-47D breast.
For test [2], the system named is BT-549 breast.
Test [3] has as its system MDA-MB-435 melanoma.
In test [4] the test system is SW-620 colon.
Test [5] has as its system MCF7 breast.
The test system of test [6] is HCT-116 colon.
Test [7] deals with KM12 colon.

As for `Cc1cccc(Cl)c1NC(=O)c1cnc(Nc2cc(N3CCOCC3)cc(N3CCOCC3)c2)s1`, the growth is 0.787% (active) in test [1]; 56.3% in test [2]; 10.3% in test [3]; 82.2% in test [4]; 75% in test [5]; 11.5% in test [6]. The growth in test [7] is 62.4%.
Turning to `COC1CCC(N2C(=O)CNc3ncc(-c4ccc(C(C)(C)O)nc4)nc32)CC1` (centres undefined), the growth in test [1] was -24% (active); in test [2] it was -8.77% (active); in test [3] it was -27.9% (active); in test [4], 12%; in test [5], 3.23% (active); in test [6], 11.4%. Besides, in test [7], the growth was 7.39% (active).
In the case of `CN(C)C1CCN(C(=O)c2ccc(NC(=O)Nc3ccc(-c4nc(N5CCOCC5)nc(N5CCOCC5)n4)cc3)cc2)CC1`, the growth is -45.3% [2.5 µM] (active) in test [1]; -10.1% [2.5 µM] (active) in test [2]; -16.6% [2.5 µM] (active) in test [3]; 8.13% [2.5 µM] (active) in test [4]; 3.87% [2.5 µM] (active) in test [5]; 12.8% [2.5 µM] in test [6]. In addition, in test [7], the growth is 5.58% [2.5 µM] (active).
For the compound `CC[C@@H]1C(=O)N(C)c2cnc(Nc3ccc(C(=O)NC4CCC(N5CCN(CC6CC6)CC5)CC4)cc3OC)nc2N1C(C)C` (some centres undefined), the growth is 7.48% (active) in test [1]; 18.3% in test [2]; -29.6% (active) in test [3]; 12.2% in test [4]; -24% (active) in test [5]; -6.9% (active) in test [6]. For the same compound, in test [7], the growth is 4.24% (active).
In the case of `COc1ccc(Br)cc1NC(=O)Nc1cccc2c1ccn2Cc1ccnc(N)c1`, the growth in test [1] is 6.9% (active); in test [2] it was 51.1%; in test [3], 11.1%; in test [4], 19.4%; in test [5] it was 16.5%; in test [6], 16.8%. The growth in test [7] was 10.3%.
Take `Cc1cccc(Cl)c1NC(=O)c1cnc(Nc2cc(N3CCOCC3)cc(S(C)(=O)=O)c2)s1`: the growth is -15.6% (active) in test [1]; 66.7% in test [2]; 69.9% in test [3]; 113% in test [4]; 65% in test [5]; 13.2% in test [6]. In addition, the growth in test [7] was 87.8%.
For the compound `O=C(NOCCO)c1ccc2cncn2c1Nc1ccc(I)cc1F`, the growth is 83.4% in test [1]; 88.8% in test [2]; 47.4% in test [3]; 24.6% in test [4]; 96.2% in test [5]; 15.1% in test [6]. The growth in test [7] is 28.6%.
Take `O=C1NC(=O)C(c2cnc3ccccn23)=C1c1cn2c3c(cc(F)cc13)CN(C(=O)N1CCCCC1)CC2`: the growth is 33.8% in test [1]; 61.1% in test [2]; 51.2% in test [3]; 59.6% in test [4]; 35.2% in test [5]; 17.1% in test [6]. Moreover, the growth in test [7] was 46.2%.
Consider `Clc1ccc(/C=C/c2cc(N3CCOCC3)c3cc(Cl)c(Cl)cc3n2)cc1`, for which the growth in test [1] is 91.3%; in test [2] it was -20.4% (active); in test [3] it was 91%; in test [4] it was 111%; in test [5] it was 91.7%; in test [6], 98.3%. For the same compound, the growth in test [7] was 63.5%.
Take `N#Cc1c(NC(=O)c2cccs2)[n+]([O-])c2ccc(F)cc2[n+]1[O-]`: the growth in test [1] was 76.9%; in test [2], 99.6%; in test [3] it was 105%; in test [4], 74%; in test [5], 86.5%; in test [6] it was 104%. In addition, the growth in test [7] is 92.2%.
Consider `C[C@@H](N)c1ccc(C(=O)Nc2ccnc3[nH]ccc23)cc1`, for which the growth was 61.9% in test [1]; 13.9% in test [2]; 80.4% in test [3]; 20.5% in test [4]; 42.7% in test [5]; 14.4% in test [6]. Besides, in test [7], the growth was 30.3%.
`Oc1ccc(/C=N/Nc2nnc(N/N=C/c3ccc(O)cc3O)c3ccccc23)c(O)c1`: the growth was -53.2% (active) in test [1]; -23.6% (active) in test [2]; -6.07% (active) in test [3]; -1.28% (active) in test [4]; -57.2% (active) in test [5]; -44.1% (active) in test [6]. Also, the growth in test [7] was -73.2% (active).
`C=CC(=O)Nc1cccc(Oc2nc(Nc3ccc(N4CCN(C)CC4)cc3)nc3ccsc23)c1`: the growth in test [1] is -51% (active); in test [2], -37.5% (active); in test [3] it was -93.3% (active); in test [4], -62.2% (active); in test [5], -60.9% (active); in test [6], -89.2% (active). For the same compound, the growth in test [7] is -79.1% (active).
Consider `O=C(COc1cccc(/C=C2\Cc3ccc(Cl)cc3C2=O)c1)Nc1nccs1`, for which the growth was 55.5% in test [1]; 87.3% in test [2]; 86.6% in test [3]; 110% in test [4]; 35.1% in test [5]; 64.5% in test [6]. For the same compound, the growth in test [7] was 77.2%.
In the case of `C[C@@H]1COCCN1c1cc(C2([S@](C)(=N)=O)CC2)nc(-c2ccnc3[nH]ccc23)n1`, the growth in test [1] is 21.4%; in test [2] it was 27.2%; in test [3], 31%; in test [4], 43.7%; in test [5] it was 14.4%; in test [6] it was 35.5%. Moreover, the growth in test [7] was 21.4%.
Turning to `CC(=O)NCC(=O)N1[C@@H]2CC[C@H]1c1ccc(Nc3ncc(C(F)(F)F)c(NC4CCC4)n3)cc12`, the growth in test [1] is 88.4% [2.5 µM]; in test [2], 36.3% [2.5 µM]; in test [3] it was 39.9% [2.5 µM]; in test [4] it was 16.3% [2.5 µM]; in test [5], 25.1% [2.5 µM]; in test [6], 13.4% [2.5 µM]. Besides, the growth in test [7] was 3.64% [2.5 µM] (active).
Take `CCCNC(=O)c1cn2ncnc(Nc3cc(C(=O)NC4CC4)ccc3C)c2c1C`: the growth is 65.3% in test [1]; 103% in test [2]; 89.9% in test [3]; 39% in test [4]; 83.6% in test [5]; 101% in test [6]. Further, in test [7], the growth is 99.6%.
